Reference: PubChem BioAssay (EPA / NIEHS)
Records with an inconclusive call do not appear. Active and inactive are the calls of the source. The calls were made as follows: active = hit-call score of the fitted dose curve at least 0.9, where 1 is the maximum; inconclusive = response in the unintended direction; inactive = score below 0.9.

Target: human Vitamin D Receptor (VDR), VDR (gene 7421) (UniProt P11473)
Assay: ATG_VDR_TRANS: Attagene TRANS-FACTORIAL HepG2 Assay for human Vitamin D Receptor (VDR) (AID 2283022)
How it was run: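 Fluorescence of labelled reporter cDNA fragments, resolved by capillary electrophoresis, gives mRNA induction after 24 h treatment of HepG2 cells carrying transfected Gal4-fusion reporter units. Activity is fitted in the positive direction with DMSO as baseline.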

human Vitamin D Receptor (VDR), VDR (gene 7421), sequence (P11473 whole entry, looked up): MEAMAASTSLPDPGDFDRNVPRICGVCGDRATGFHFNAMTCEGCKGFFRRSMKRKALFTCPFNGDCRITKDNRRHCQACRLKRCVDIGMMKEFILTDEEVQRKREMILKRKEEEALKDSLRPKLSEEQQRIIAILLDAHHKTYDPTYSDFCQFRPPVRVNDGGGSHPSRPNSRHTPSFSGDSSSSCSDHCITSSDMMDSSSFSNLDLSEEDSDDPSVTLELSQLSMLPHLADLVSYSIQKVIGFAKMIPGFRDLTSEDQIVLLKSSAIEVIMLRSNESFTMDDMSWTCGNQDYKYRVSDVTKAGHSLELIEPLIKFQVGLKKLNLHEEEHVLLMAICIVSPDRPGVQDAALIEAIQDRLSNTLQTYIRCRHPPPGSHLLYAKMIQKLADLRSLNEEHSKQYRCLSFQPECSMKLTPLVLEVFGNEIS

Compound	outcome
Cc1cc(N)n(-c2ccccc2)n1	inactive
CC1=CC(O)CC(C)(C)C1 (stereo unspecified)	inactive
CC/C=C\C#N	inactive
CCCCCCCCCCCCCCCCCC(=O)OCCCCCCCCCCCCCC(C)C	inactive
CCNC(=S)NCC	inactive
OCCCO	inactive
CCCCCCCCCCOC(=O)c1ccccc1C(=O)OCCCCCCCC	inactive
N#CCCNCCC#N	inactive
c1coc(CNc2ncnc3nc[nH]c23)c1	inactive
Cc1cccc(C)c1	inactive
CCCCCCCCCO	inactive
CC(=N[Si](C)(C)C)O[Si](C)(C)C	inactive
CCCCOCC(C)OCC(C)O (stereo unspecified)	inactive
NNC(=O)OCc1ccccc1	inactive
CC(=O)CC(=O)N(C)C	inactive
CCCCCCCOC(C)=O	inactive
O=C(OCc1ccccc1)c1ccccc1O	inactive
CCCCC(CC)COCCO (stereo unspecified)	inactive

Compound	outcome
CC(C)N(c1ccccc1)C(C)C	inactive
O=Cc1ccccc1O	inactive
OCC=Cc1ccccc1	inactive
CC(=O)C1C(=O)C=C(C)OC1=O (stereo unspecified)	inactive
C=CCOC(=O)/C=C\C(=O)OCC=C	inactive
c1ccc(Cc2ccccc2)cc1	inactive
CCCCOC(=O)C(C)OC(=O)CCC (stereo unspecified)	inactive
S=c1[nH][nH]c(=S)s1	inactive
CC/C=C\CCOC(=O)C(C)C	inactive
CCC(CC)CO	inactive
CC(CCO)CC(C)(C)C (stereo unspecified)	inactive
CC(=O)Nc1cc(S(=O)(=O)O)cc2cc(S(=O)(=O)O)c(N=Nc3ccccc3)c(O)c12	inactive
C=CC(O)CCCCC (stereo unspecified)	inactive
C/C=C(\C)C(=O)OC/C=C(\C)CCC=C(C)C	inactive
CN(C)C	inactive
CCCC[N+](C)(CCCC)CCCC	inactive
C=C(C)C(=O)OCCC(C)OC(=O)C(=C)C (stereo unspecified)	inactive
CCC(=O)OC/C=C(\C)CCC=C(C)C	inactive
